Measurements: PubChem BioAssay
A number with no mark means an inactive call. Active and inactive are the calls of the source. Cut-off read from the data, not from the text of the source, unless noted: active = inhibition above about 36%; inactive = the rest.

Assays:
[1] = tested on: transactivating tegument protein VP16 (Human herpesvirus 1); experiment: compounds suppressing VP16-driven luciferase signal – cell-based, luminescence, single concentration, counter-screen for SRC2 inhibitor project (AID 652007); settings: cell-based VP16 transactivation luciferase reporter, at 8.9 µM, stronger effect = higher value
[2] = target: Nuclear receptor coactivator 2 (Homo sapiens) (UniProt Q15596); experiment: inhibition of GAL4-SRC2 driven luciferase expression – cell-based, luminescence, HEK293, triplicate, confirmation (AID 652008;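 active = mean inhibition above 46.5%, the solvent-only control mean plus 3 SD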;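 note: 0% = DMSO-treated cells and 100% = Gossypol at 36 µM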); settings: HEK293 GAL4-SRC2 luciferase reporter, at 8.9 µM, stronger effect = higher value
Nuclear receptor coactivator 2 (Homo sapiens), sequence (Q15596 whole entry, looked up, the tested form may be a part): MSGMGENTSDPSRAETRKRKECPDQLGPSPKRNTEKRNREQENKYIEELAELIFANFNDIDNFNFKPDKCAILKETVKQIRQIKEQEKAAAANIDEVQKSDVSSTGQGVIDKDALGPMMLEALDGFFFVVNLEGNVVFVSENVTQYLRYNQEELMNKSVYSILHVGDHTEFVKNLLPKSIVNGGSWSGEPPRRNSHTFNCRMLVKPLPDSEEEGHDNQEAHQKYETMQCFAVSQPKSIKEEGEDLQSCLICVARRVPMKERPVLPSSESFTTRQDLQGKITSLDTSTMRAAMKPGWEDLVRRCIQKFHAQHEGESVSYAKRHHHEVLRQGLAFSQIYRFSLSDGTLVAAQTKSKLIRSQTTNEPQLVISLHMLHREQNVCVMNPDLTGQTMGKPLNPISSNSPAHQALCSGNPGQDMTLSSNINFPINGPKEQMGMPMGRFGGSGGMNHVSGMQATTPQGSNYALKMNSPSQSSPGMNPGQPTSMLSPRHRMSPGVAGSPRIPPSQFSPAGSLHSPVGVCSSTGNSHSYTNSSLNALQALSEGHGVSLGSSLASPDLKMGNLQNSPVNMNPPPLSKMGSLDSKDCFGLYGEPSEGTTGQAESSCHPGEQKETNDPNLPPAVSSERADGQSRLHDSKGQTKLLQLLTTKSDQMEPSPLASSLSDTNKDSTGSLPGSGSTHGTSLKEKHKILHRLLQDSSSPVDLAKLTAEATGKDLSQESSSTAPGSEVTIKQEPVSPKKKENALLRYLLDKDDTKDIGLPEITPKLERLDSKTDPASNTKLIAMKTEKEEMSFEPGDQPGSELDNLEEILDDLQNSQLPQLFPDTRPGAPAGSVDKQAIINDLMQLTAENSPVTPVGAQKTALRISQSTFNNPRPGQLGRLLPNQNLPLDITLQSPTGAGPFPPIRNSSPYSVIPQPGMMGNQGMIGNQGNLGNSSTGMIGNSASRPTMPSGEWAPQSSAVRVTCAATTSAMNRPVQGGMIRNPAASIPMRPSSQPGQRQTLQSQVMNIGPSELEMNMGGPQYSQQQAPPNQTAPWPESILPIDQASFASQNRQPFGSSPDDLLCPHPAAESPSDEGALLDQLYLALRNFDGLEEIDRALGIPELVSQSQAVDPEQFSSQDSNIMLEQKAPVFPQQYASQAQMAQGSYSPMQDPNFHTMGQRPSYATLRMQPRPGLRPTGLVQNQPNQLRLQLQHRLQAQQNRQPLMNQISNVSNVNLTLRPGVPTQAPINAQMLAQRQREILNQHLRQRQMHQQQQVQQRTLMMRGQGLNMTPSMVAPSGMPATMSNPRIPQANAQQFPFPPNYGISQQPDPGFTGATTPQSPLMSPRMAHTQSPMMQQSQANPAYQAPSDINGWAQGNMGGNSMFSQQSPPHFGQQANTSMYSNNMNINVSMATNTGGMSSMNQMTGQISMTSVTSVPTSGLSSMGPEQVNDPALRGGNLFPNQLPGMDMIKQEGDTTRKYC

| SMILES | inhibition [1] | inhibition [2] |
| --- | --- | --- |
| O=C(NC1CC1)c1ccc2c(c1)N(Cc1ccc(Cl)cc1)CCS2 | 4.34% | 18.6% |
| CN(C)CCCN(C(=O)CCOc1ccccc1)c1nc2c(F)cccc2s1 | -2.69% | 20.6% |
| COc1ccc(OC)c(NC(=O)C(C)OC(=O)c2cc3ccccc3[nH]2)c1 (stereo not given) | -2.68% | 17.6% |
| CN1CCN(c2nc3ccccc3nc2C(C#N)S(=O)(=O)c2ccccc2)CC1 (stereo not given) | 10.5% | 20.1% |
| O=C(CSc1nc2[nH]c(=O)[nH]c(=O)c2s1)Nc1cccc(F)c1 | 0.35% | -0.5% |
| Cc1nc(S(=O)(=O)N(C)c2ccccc2)c(C#N)c(C)c1Cl | 3.59% | 40.9% |
| Cc1cccc(NC(=O)Nc2ccc(Cl)c(Cl)c2)n1 | -83.6% | -16.7% |
| Cn1nnnc1Sc1ncnc2scc(-c3cccc(F)c3)c12 | 7.55% | 38.1% |
| Cc1ccc(O)c(NC(=O)c2cc([N+](=O)[O-])ccc2Cl)c1 | 8.71% | 44.2% |
| N#CC1CCCc2c1[nH]c1ccc([N+](=O)[O-])cc21 (stereo not given) | -27% | -16.7% |
| Cc1cc2nc(Sc3c([N+](=O)[O-])nc(C)n3Cc3ccccc3)[nH]c2cc1C | 5.05% | 30.7% |
| O=C(O)c1cccc(CSc2nnc(COc3ccccc3)o2)c1 | 15.7% | 34.5% |
| Cc1ccc(S(=O)(=O)N2CCN(C(=O)c3cc4c(C)nn(-c5ccccc5C)c4s3)CC2)cc1 | 4.9% | 4.62% |
| COc1cc(/C=C2\COC/C(=C\c3cc(OC)c(OC)c(OC)c3)C2=O)cc(OC)c1OC | 96.8% (active) | 97.7% (active) |
| COc1ccc(/C=C2\SC(=S)N(CCCC(=O)N3CCN(C)CC3)C2=O)cc1 | -11.9% | 2.68% |
| CCN(C(=O)C1CCCN(c2nnc(-n3cccc3)s2)C1)c1ccccc1C (stereo not given) | 11.5% | 16.4% |
| O=C(CCc1ccncc1)N1CCCC(Nc2ccc(F)c(F)c2)C1 (stereo not given) | -3.61% | -7.87% |
| CC(C)Oc1ccc(S(=O)(=O)N2CCCCC2)cc1NC(=O)C1CCCC1 | 11.3% | 2.87% |
| CCOc1ccc(NC(=S)C(C#N)=C2N(C)c3ccccc3N2C)cc1 | -4.65% | -15.8% |
| CCC(C(=O)NCc1ccc(F)cc1)n1nc(C)n2c(cc3occc32)c1=O (stereo not given) | -13.4% | -6.88% |
